Screening results from PubChem BioAssay.
Rows were chosen to be rich in hits. Some 2.8% of all compounds tested hit in one or more screens of this group.
LGR2 antag = Drosophila LGR2 receptor signaling inhibition; HEK293 LGR2, CRE-luciferase, bursicon-stimulated, 4 h; actives 0.35% (n = 380,000); inhibition, % at 9.99 µM; AID 720647;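 active = drop in luminescence signal, shown as inhibition above about 50% in the replicate tests, limit read from the data, passing the limit was not always enough; inconclusive = probably only some replicates passing the limit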;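 note: agonist challenge used bursicon conditioned medium at about half maximal strength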
TWEAK-Fn14 inh = blocks TWEAK-Fn14 interaction in a reporter cell assay | TWEAK-stimulated Fn14 reporter cells, luciferase luminescence, 8 h | inhibition, % at 10 µM | actives 2% (n = 360,000) | AID 1159606; in the data active = inhibition above about 50%
EWS-Fli inh = inhibitors of EWS/Fli oncoprotein transcriptional activity; AID 651661; A673 NR0B1-luciferase reporter, viability-normalised; actives 0.67% (n = 350,000); inhibition, % at 12.6 µM;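 active = mean inhibition of at least 50% after viability correction, with every replicate also passing that limit; inconclusive = mean reaches 50% but only one of two replicates passes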;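 note: firefly luciferase signal divided by Alamar Blue viability fluorescence both relative to DMSO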
TROY NFkB inh = blocks TROY-dependent signaling in reporter cells. inhibition, % at 10 µM. Q293 LMP1-TROYcd NF-kB luciferase reporter, 4 h. actives 0.98% (n = 360,000);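 active = compounds whose plate-normalised and pattern-corrected inhibition of the luciferase reporter signal at the single screening dose is 50% or more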
PAX8 reporter = lowers PAX8-driven luciferase in RMG-I cells; RMG-I TPO-luciferase reporter, SteadyGlo, 24 h; inhibition, % at 12.6 µM; actives 1.2% (n = 360,000); AID 652154;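 active = mean replicate inhibition at least 60% with every replicate also reaching 60%; inconclusive = only one of the two criteria is met; inactive = mean below 60% and not all replicates reaching 60%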;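 note: luciferase light reporting Pax8 driven TPO promoter activity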
Hits are given with their value; . = inactive; ? = inconclusive; / = not tested or not shown.

SMILES	LGR2 antag	TWEAK-Fn14 inh	EWS-Fli inh	TROY NFkB inh	PAX8 reporter
C[C@H](CO)N1C[C@H](C)[C@@H](CN(C)C)Oc2ncc(C#CCN(C)C)cc2C1=O	.	/	.	/	/
O=C(Nc1ccc(F)cc1)N1C[C@H]2[C@@H](c3ccccc31)[C@H](CO)N2C(=O)c1ccccn1	.	/	.	/	.
COc1cc(/C=C2/CCCC(C(=O)C(F)(F)F)=C2O)ccc1O	.	.	.	.	.
COc1cccc(S(=O)(=O)Nc2ccc3c(c2)OCCO3)c1	.	76	.	52	.
O=C(O)c1ccc(N/N=C/c2ccc(F)c(F)c2)cc1	/	67	.	.	.
C[C@@H]1CN([C@@H](C)CO)C(=O)c2cc(NS(=O)(=O)c3cn(C)cn3)ccc2O[C@H]1CN(C)C	.	/	.	/	.
CN(C)c1cccc2c(S(=O)(=O)NCC3CCN(C(=O)C(=O)c4cc5ccccc5o4)CC3)cccc12	.	/	.	/	62
Cc1nc(-c2ccc(C(=O)Nc3cccc(Br)c3)cc2)cs1	.	66.0	.	.	.
CC1(C(=O)Nc2ccc3c(c2)OCCO3)CCN1C(=O)C1(c2ccc(Cl)cc2)CCC1 (stereo unspecified)	.	.	.	.	.
Cc1ccc(S(=O)(=O)N(C)C[C@@H]2Oc3ccc(NC(=O)Cc4cn(C)c5ccccc45)cc3C(=O)N([C@H](C)CO)C[C@H]2C)cc1	.	/	.	/	.
COc1ccc([Si](C)(C)[C@H]2[C@H](CCn3cc([C@H](O)c4ccccc4)nn3)O[C@@]3(C(=O)N(Cc4cccc(N5CCOC5=O)c4)c4ccccc43)[C@@H]2C)cc1	/	/	.	/	.
Cc1cc(/C=C(\C#N)C(=O)Nc2ccc(F)cc2)c(C)n1-c1ccc(N2CCOCC2)c([N+](=O)[O-])c1	.	53	/	.	/
O=C(Cc1ccc(Cl)cc1)c1c[nH]c(C(=O)NCc2cccnc2)c1	.	.	66	.	.
O=C(c1ccccc1F)N1CC[C@H]2[C@H](CO)Nc3ccc(-c4cccc(F)c4)cc3[C@H]21	.	/	.	/	.
COc1ccc(/C=C2\C(=O)NC(=O)c3ccccc32)cc1OC	.	.	.	.	.
COc1ccc(/C=C2/SC(=S)N(CCCC(=O)Nc3cccc(O)c3)C2=O)cc1	.	.	.	.	77.1
Cc1ccc(S(=O)(=O)N(C)C[C@@H]2OCCCC[C@H](C)Oc3ccc(NC(=O)Nc4ccc(F)cc4)cc3C(=O)N([C@H](C)CO)C[C@@H]2C)cc1	.	/	.	/	61
COc1ccc(NC(=O)Nc2ccc3c(c2)C(=O)N([C@H](C)CO)C[C@@H](C)[C@H](CN(C)C(=O)NC2CCCCC2)OCCCC[C@H](C)O3)cc1	.	/	.	/	.
Cc1ccccc1S(=O)(=O)N1CC[C@@H]2[C@H](CO)Nc3ccc(-c4cccc(F)c4)cc3[C@@H]21	.	/	.	/	114
Nc1ncnc(NCc2ccccc2)c1[N+](=O)[O-]	.	.	.	.	.
C[C@@H]1CN([C@@H](C)CO)C(=O)c2cccc(NS(=O)(=O)c3cccs3)c2O[C@H]1CN(C)S(=O)(=O)c1cn(C)cn1	.	/	.	/	/
CCN(CC)c1ccc2cc(NC(=O)CCC(=O)O)c(=O)oc2c1	.	91.1	/	69.1	/
COc1cc([C@@H]2c3cc4c(cc3[C@H](O)[C@H]3COC(=O)[C@H]23)OCO4)cc(OC)c1OC	.	.	72	.	95
CC(=O)c1cccc(NC(=O)COc2cc3oc(=O)c(CC(C)O)c(C)c3cc2Cl)c1 (stereo unspecified)	.	60	.	.	.
N#Cc1ccccc1COc1ccc(/C=C/C(=O)O)cc1	.	74	58	.	.
SMILES	LGR2 antag	TWEAK-Fn14 inh	EWS-Fli inh	TROY NFkB inh	PAX8 reporter
C[C@H]1CCCCO[C@H](CN(C)C(=O)Nc2ccc(F)cc2)[C@@H](C)CN([C@@H](C)CO)C(=O)c2cc(N(C)C)ccc2O1	.	/	.	/	.
Cc1ccc(NCCN(C)C)c2c(=O)c3cc(O)ccc3sc12	.	.	52.1	.	.
CC1(C(=O)Nc2ccc3c(c2)OCCO3)CCN1C(=O)C1(c2ccc(Cl)cc2)CC1 (stereo unspecified)	.	59	.	.	.
COc1cc(OC)c2c(-c3cccc(-c4ccc(O)cc4)c3)cc(=O)oc2c1	.	.	53	.	.
O=C(Nc1ccc2c(c1)OCO2)C1CCCN(S(=O)(=O)Cc2ccccc2)C1 (stereo unspecified)	/	.	/	.	.
C[C@@H]1CN([C@@H](C)CO)C(=O)Cc2cc(NC(=O)Nc3ccccc3)ccc2O[C@H]1CN(C)Cc1ccc(C(=O)O)cc1	.	/	.	/	.
COc1cc(OC)c2c(-c3cccc(-c4cccc(C)c4)c3)cc(=O)oc2c1	.	.	54	.	.
CCCCC(=O)N(C)c1c(C)nc2ccc(C(=O)N3CCN(C(C)=O)CC3)cn12	.	.	.	.	.
CN(C)CCCNC(=O)C[C@@H]1CC[C@@H]2[C@@H](COc3ccc(NC(=O)NC4CCCC4)cc3C(=O)N2C)O1	.	/	.	/	.
CCCCCC(=O)N1C[C@H](n2cc(-c3ccc(F)cc3)nn2)[C@@H](O)C[C@@H]1c1ccc(Cl)cc1	.	.	.	.	82
COc1ccc(N(CC(=O)NCCSCc2ccccc2C)S(=O)(=O)c2ccccc2)cc1	.	.	/	76.4	.
O=C(O)CCc1c(C(=O)O)[nH]c2ccccc12	.	68.9	/	/	/
CN1CCN(c2ccc(NC(=O)c3ccc([N+](=O)[O-])o3)cc2Cl)CC1	.	.	.	.	82
O=C(Cc1ccccc1)N1CC[C@@H]2[C@H]1c1cc(C#Cc3ccccc3)ccc1N[C@@H]2CO	.	/	.	/	.
COc1ccccc1C(=O)NCCNc1nc2cc(C)cc(C)c2cc1C#N	.	.	.	.	.
COc1ccc(C(=O)NC(=C(Cl)Cl)S(=O)(=O)c2ccc(C)cc2)cc1	.	.	.	.	.
COc1ccccc1NC(=O)N[C@H]1CC[C@H](CC(=O)N2CCC(Cc3ccccc3)CC2)O[C@@H]1CO	.	/	.	/	.
CC(/C=N/NC(=O)c1cc(-c2ccccc2)nc2ccccc12)=C\c1ccco1	.	.	/	.	.
COC(=O)C1=C(C(=O)OC)[C@]2([C@H]3CCCCN[C@@H](Cc4ccccc4)C(=O)N3Cc3ccccc3)C=C[C@H]1O2	.	.	.	.	74.1
CC1(C)CC(N2CCCC2)=CC(=[N+]2CCCCCC2)C1	.	.	.	.	79
Fc1ccc(-c2nc3ccccc3c3nc4ccccc4n23)cc1	/	58	.	.	.
Cn1c(=O)c2cc(NC(=O)NCc3ccc(F)cc3)ccc2n1C/C=C/c1ccccc1	.	.	56	.	.
O=C(C[C@@H]1C=C[C@H](NC(=O)C2CCC2)[C@@H](CO)O1)NCc1ccccc1Cl	.	/	.	/	.
O=C(Nc1nc(-c2ccc3c(c2)OCCO3)cs1)c1ccc(Br)o1	.	.	.	55	.
COCC(=O)N1[C@H](CO)[C@@H](c2ccccc2)[C@@H]1C#N	.	/	.	/	.
C[C@H]1CN([C@@H](C)CO)C(=O)c2cccc(N(C)C)c2O[C@@H]1CN(C)S(=O)(=O)c1ccc(F)cc1	.	/	/	/	.
CCOc1ccc2c(CC)cc(=O)oc2c1OCC	.	.	.	.	102
COc1ccc(-c2cccc(-c3cc(=O)oc4cc(OC)c(OC)c(OC)c34)c2)cc1	.	.	.	.	.
